The chains are these.
B1: ENSMUSG00000029636.407|Wasf3 (ssRNA)
RNA: GGGAGUUCUACAGUCCGACGAUCGCUUCGAUAUCCGCAUGCUAAUACGGUAUUUUCUCAUAGUGUAAACUCAGGCAGAUGAAUAGCUGGAGAGUGGGUGGAUGGAUGGGUGAGUAUAUGGGUAGAUAAAUGGAUGAGUGGAUGGGUGGGUUAGGUGGGUAAGUAGCUAGGUGGAUGGGUGGGUGGAUACAUGGAUGAGUGGAUGGGUGGAUUGGUGGGUGAGUGGAUAGGUGAAUGGAUGAUAGGUGGUGGAUGGUUGAGUGGGUGGAUUCAUGAUGGAUGGAUGGAUGGAUGGAUGGAUGGACUCUUGCGGUCGCACUAGUGUGGAAUUCUCGGGUGUCAAGG
B2: ENSMUSG00000029636.392|Wasf3|68:72 (ssRNA)
RNA: GGGAGUUCUACAGUCCGACGAUCGCUUCGAUAUCCGCAUGCUACAUUUCAUGCUUAUACUUAAUCUACAGAUCGCAAGGUUGUUUUAUAUUAUCCCCUUAUAGUGUUCCAACACAAUUGUAGCUGAGUUUCAGAUACGGUAUUUUCUCAUAGUGUAAACUCAGGCAGAUGAAUAGCUGGAGAGUGGGUGGAUGGAUGGGUGAGUAUAUGGGUAGAUAAAUGGAUGAGUGGAUGGGUGGGUUAGGUGGGUAAGUAGCUAGGUGGAUGGGUGGGUGGAUACAUGGAUGAGUGGAUGGGUGGAUUGCUCUUGCGGUCGCACUAGUGUGGAAUUCUCGGGUGUCAAGG
B3: ENSMUSG00000029636.393|Wasf3|62:66 (ssRNA)
RNA: GGGAGUUCUACAGUCCGACGAUCGCUUCGAUAUCCGCAUGCUAAUGCUUAUACUUAAUCUACAGAUCGCAAGGUUGUUUUAUAUUAUCCCCUUAUAGUGUUCCAACACAAUUGUAGCUGAGUUUCAGAUACGGUAUUUUCUCAUAGUGUAAACUCAGGCAGAUGAAUAGCUGGAGAGUGGGUGGAUGGAUGGGUGAGUAUAUGGGUAGAUAAAUGGAUGAGUGGAUGGGUGGGUUAGGUGGGUAAGUAGCUAGGUGGAUGGGUGGGUGGAUACAUGGAUGAGUGGAUGGGUGGAUUGGUGGGUCUCUUGCGGUCGCACUAGUGUGGAAUUCUCGGGUGUCAAGG
B4: ENSMUSG00000029636.416|Wasf3 (ssRNA)
RNA: GGGAGUUCUACAGUCCGACGAUCGCUUCGAUAUCCGCAUGCUAUGGAUGGAUGGGUGAGUAUAUGGGUAGAUAAAUGGAUGAGUGGAUGGGUGGGUUAGGUGGGUAAGUAGCUAGGUGGAUGGGUGGGUGGAUACAUGGAUGAGUGGAUGGGUGGAUUGGUGGGUGAGUGGAUAGGUGAAUGGAUGAUAGGUGGUGGAUGGUUGAGUGGGUGGAUUCAUGAUGGAUGGAUGGAUGGAUGGAUGGAUGGAUGGAUGGAUGAGUGGAUGGAUAAUAGGUUGAUGGGUGGAUAGGUAGAUGAGUGACUCUUGCGGUCGCACUAGUGUGGAAUUCUCGGGUGUCAAGG
B5: ENSMUSG00000029636.395|Wasf3|50:54 (ssRNA)
RNA: GGGAGUUCUACAGUCCGACGAUCGCUUCGAUAUCCGCAUGCUAAAUCUACAGAUCGCAAGGUUGUUUUAUAUUAUCCCCUUAUAGUGUUCCAACACAAUUGUAGCUGAGUUUCAGAUACGGUAUUUUCUCAUAGUGUAAACUCAGGCAGAUGAAUAGCUGGAGAGUGGGUGGAUGGAUGGGUGAGUAUAUGGGUAGAUAAAUGGAUGAGUGGAUGGGUGGGUUAGGUGGGUAAGUAGCUAGGUGGAUGGGUGGGUGGAUACAUGGAUGAGUGGAUGGGUGGAUUGGUGGGUGAGUGGAUAGGUCUCUUGCGGUCGCACUAGUGUGGAAUUCUCGGGUGUCAAGG
B6: ENSMUSG00000029636.415|Wasf3 (ssRNA)
RNA: GGGAGUUCUACAGUCCGACGAUCGCUUCGAUAUCCGCAUGCUAAGUGGGUGGAUGGAUGGGUGAGUAUAUGGGUAGAUAAAUGGAUGAGUGGAUGGGUGGGUUAGGUGGGUAAGUAGCUAGGUGGAUGGGUGGGUGGAUACAUGGAUGAGUGGAUGGGUGGAUUGGUGGGUGAGUGGAUAGGUGAAUGGAUGAUAGGUGGUGGAUGGUUGAGUGGGUGGAUUCAUGAUGGAUGGAUGGAUGGAUGGAUGGAUGGAUGGAUGGAUGAGUGGAUGGAUAAUAGGUUGAUGGGUGGAUAGGUAGAUCUCUUGCGGUCGCACUAGUGUGGAAUUCUCGGGUGUCAAGG
B7: ENSMUSG00000029636.403|Wasf3 (ssRNA)
RNA: GGGAGUUCUACAGUCCGACGAUCGCUUCGAUAUCCGCAUGCUAAUGUGUAUUGUAGCUGAGUUUCAGAUACGGUAUUUUCUCAUAGUGUAAACUCAGGCAGAUGAAUAGCUGGAGAGUGGGUGGAUGGAUGGGUGAGUAUAUGGGUAGAUAAAUGGAUGAGUGGAUGGGUGGGUUAGGUGGGUAAGUAGCUAGGUGGAUGGGUGGGUGGAUACAUGGAUGAGUGGAUGGGUGGAUUGGUGGGUGAGUGGAUAGGUGAAUGGAUGAUAGGUGGUGGAUGGUUGAGUGGGUGGAUUCAUGAUGGACUCUUGCGGUCGCACUAGUGUGGAAUUCUCGGGUGUCAAGG
B8: ENSMUSG00000029636.408|Wasf3 (ssRNA)
RNA: GGGAGUUCUACAGUCCGACGAUCGCUUCGAUAUCCGCAUGCUAUAUUUUCUCAUAGUGUAAACUCAGGCAGAUGAAUAGCUGGAGAGUGGGUGGAUGGAUGGGUGAGUAUAUGGGUAGAUAAAUGGAUGAGUGGAUGGGUGGGUUAGGUGGGUAAGUAGCUAGGUGGAUGGGUGGGUGGAUACAUGGAUGAGUGGAUGGGUGGAUUGGUGGGUGAGUGGAUAGGUGAAUGGAUGAUAGGUGGUGGAUGGUUGAGUGGGUGGAUUCAUGAUGGAUGGAUGGAUGGAUGGAUGGAUGGAUGGAUGCUCUUGCGGUCGCACUAGUGUGGAAUUCUCGGGUGUCAAGG
B9: ENSMUSG00000029636.411|Wasf3 (ssRNA)
RNA: GGGAGUUCUACAGUCCGACGAUCGCUUCGAUAUCCGCAUGCUAACUCAGGCAGAUGAAUAGCUGGAGAGUGGGUGGAUGGAUGGGUGAGUAUAUGGGUAGAUAAAUGGAUGAGUGGAUGGGUGGGUUAGGUGGGUAAGUAGCUAGGUGGAUGGGUGGGUGGAUACAUGGAUGAGUGGAUGGGUGGAUUGGUGGGUGAGUGGAUAGGUGAAUGGAUGAUAGGUGGUGGAUGGUUGAGUGGGUGGAUUCAUGAUGGAUGGAUGGAUGGAUGGAUGGAUGGAUGGAUGGAUGAGUGGAUGGAUAAUCUCUUGCGGUCGCACUAGUGUGGAAUUCUCGGGUGUCAAGG
B10: ENSMUSG00000029636.401|Wasf3|14:18 (ssRNA)
RNA: GGGAGUUCUACAGUCCGACGAUCGCUUCGAUAUCCGCAUGCUAUUAUAGUGUUCCAACACAAUUGUAGCUGAGUUUCAGAUACGGUAUUUUCUCAUAGUGUAAACUCAGGCAGAUGAAUAGCUGGAGAGUGGGUGGAUGGAUGGGUGAGUAUAUGGGUAGAUAAAUGGAUGAGUGGAUGGGUGGGUUAGGUGGGUAAGUAGCUAGGUGGAUGGGUGGGUGGAUACAUGGAUGAGUGGAUGGGUGGAUUGGUGGGUGAGUGGAUAGGUGAAUGGAUGAUAGGUGGUGGAUGGUUGAGUGGGUGGCUCUUGCGGUCGCACUAGUGUGGAAUUCUCGGGUGUCAAGG
B11: ENSMUSG00000029636.410|Wasf3 (ssRNA)
RNA: GGGAGUUCUACAGUCCGACGAUCGCUUCGAUAUCCGCAUGCUAGUGUAAACUCAGGCAGAUGAAUAGCUGGAGAGUGGGUGGAUGGAUGGGUGAGUAUAUGGGUAGAUAAAUGGAUGAGUGGAUGGGUGGGUUAGGUGGGUAAGUAGCUAGGUGGAUGGGUGGGUGGAUACAUGGAUGAGUGGAUGGGUGGAUUGGUGGGUGAGUGGAUAGGUGAAUGGAUGAUAGGUGGUGGAUGGUUGAGUGGGUGGAUUCAUGAUGGAUGGAUGGAUGGAUGGAUGGAUGGAUGGAUGGAUGAGUGGAUGCUCUUGCGGUCGCACUAGUGUGGAAUUCUCGGGUGUCAAGG
B12: ENSMUSG00000029636.397|Wasf3 (ssRNA)
RNA: GGGAGUUCUACAGUCCGACGAUCGCUUCGAUAUCCGCAUGCUAGCAAGGUUGUUUUAUAUUAUCCCCUUAUAGUGUUCCAUGUGUAUUGUAGCUGAGUUUCAGAUACGGUAUUUUCUCAUAGUGUAAACUCAGGCAGAUGAAUAGCUGGAGAGUGGGUGGAUGGAUGGGUGAGUAUAUGGGUAGAUAAAUGGAUGAGUGGAUGGGUGGGUUAGGUGGGUAAGUAGCUAGGUGGAUGGGUGGGUGGAUACAUGGAUGAGUGGAUGGGUGGAUUGGUGGGUGAGUGGAUAGGUGAAUGGAUGAUACUCUUGCGGUCGCACUAGUGUGGAAUUCUCGGGUGUCAAGG
B13: ENSMUSG00000028439.291|Fam219a|94:98 (ssRNA)
RNA: GGGAGUUCUACAGUCCGACGAUCGCUUCGAUAUCCGCAUGCUAGUGUCUCUCCUUCAGGCGCCCCACAUGCCAGCAUUUCCACCCUCUGGAUUCUCCUCACAUGUCACUCUCCAGGUGCCGGGGCCUAGAGUGGGCCACACAGAAGGAGGAGUGGGGCUGUUGGCUUAGGAAGGGAAGCGCCUCUCUGUACACCACAACCAGGAGCUGCCCACUCCCCACACCUCCAGCCCAGCUUACCUCCCCCUAGUACAGAGAUCCUAAUUAGAUAAGAAAAUGCCAAGGGAGGCAAGCCAGAGAAAGCACUCUUGCGGUCGCACUAGUGUGGAAUUCUCGGGUGUCAAGG

Over roughly 9,900 sequences, “r (bound/input frequency ratio)” has its median near 0.7; the highest 2% begin near 6.5. The sample holds the highest values, similar sequences and a random draw of the others, so the mix is not that of the screen.

The target in the assay is TDP-43 (Homo sapiens, UniProt Q13148 1-414). The experiment in a line: RNA Bind-n-Seq with designed 260-mer pool; 25 mM Tris-HCl, 150 mM KCl, 3 mM MgCl2, BSA (printed 500 mg/mL), 20 units/mL SUPERase IN; pH not stated; 500 nM RNA pool, 1 h, 4 C; TDP-43 5, 50, 500 nM; high values mean tight binding. The conditions noted are these: protein: recombinant; tags: SBP (GST cleaved off with PreScission; pGEX-GST-SBP). In a few lines: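 In 25 mM Tris-HCl, 150 mM KCl, 3 mM MgCl2, BSA and SUPERase IN, 500 nM of an in vitro-transcribed 260-nt 3′ UTR oligo pool was incubated for 1 h at 4 °C with SBP-tagged TDP-43 (5, 50 or 500 nM) captured on streptavidin beads. RNA remaining after washes was biotin-eluted, reverse transcribed, PCR-amplified and sequenced. Binding, R, is the bound-sample abundance of each oligo, normalized to mapped reads, divided by its abundance in input. Each duplicate used a separate, independent protein batch.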
Sequence of TDP-43 (Q13148 whole entry): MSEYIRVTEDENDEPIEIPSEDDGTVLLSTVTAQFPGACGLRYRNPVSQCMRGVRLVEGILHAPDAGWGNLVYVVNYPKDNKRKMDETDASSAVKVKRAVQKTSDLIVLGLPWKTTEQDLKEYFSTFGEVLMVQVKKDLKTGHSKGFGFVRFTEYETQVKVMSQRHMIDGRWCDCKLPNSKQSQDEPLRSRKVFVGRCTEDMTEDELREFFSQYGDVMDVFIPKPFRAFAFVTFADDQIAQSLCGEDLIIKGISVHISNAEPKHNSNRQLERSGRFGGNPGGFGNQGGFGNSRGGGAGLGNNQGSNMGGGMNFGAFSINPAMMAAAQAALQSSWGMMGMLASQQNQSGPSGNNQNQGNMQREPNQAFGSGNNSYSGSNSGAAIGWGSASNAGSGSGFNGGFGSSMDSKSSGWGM
For the molecule B1, the binding signal was 3.52 R (bound/input frequency ratio). With B2 the figure was 4.14 R (bound/input frequency ratio); with B3, 6.94 R (bound/input frequency ratio); with B4, 6.38 R (bound/input frequency ratio). Next, B5: 4.72 R (bound/input frequency ratio); B6: 2.19 R (bound/input frequency ratio). As to B7, the binding signal was 15.4 R (bound/input frequency ratio). With B8 the figure was 20.3 R (bound/input frequency ratio); with B9, 7.25 R (bound/input frequency ratio); with B10, 4.07 R (bound/input frequency ratio). With B11 the figure was 2.97 R (bound/input frequency ratio). With B12 the figure was 4.09 R (bound/input frequency ratio).

Consider B13, for which the binding signal was 0.63 R (bound/input frequency ratio).
